This note sets out measurements from PubChem BioAssay (NCI).

Among the test systems are EKVX NSCLC; SN12C renal; TK-10 renal; CAKI-1 renal; CCRF-CEM leukemia; MOLT-4 leukemia; SR leukemia; UO-31 renal; ACHN renal; A498 renal.
Holding throughout (test): NCI-60 one-dose screen, 48 h (100 = growth as untreated, 0 = no growth, -100 = all killed)
Common to all, as to details: 10 µM

Compounds without any hit were thinned out: in the full panel of roughly 83,000, 20% have a hit.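 Testing used 96-well plates and a 48-hour single-concentration exposure. Example: -40 means 40% of the starting cells died.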 Unmarked numbers belong to inactive results. Activity calls are given as the source filed them. The calls were made as follows: active = growth percent below 10; inactive = the rest.

Regarding `Clc1nc(Cl)c2c(ncn2C/C=C\Cn2cnc3c(Cl)nc(Cl)nc32)n1`, the growth in the test on EKVX NSCLC is -79.8% (active); in the test on SN12C renal, -5.17% (active); in the test with TK-10 renal, -97.2% (active); with CAKI-1 renal, -100% (active); in the test with CCRF-CEM leukemia, -81% (active); in the test on MOLT-4 leukemia it was -59.4% (active). The growth in the test on SR leukemia is -66.3% (active).
For the compound `O=C1OCC2=C1C(c1ccc(Cl)c(Cl)c1)c1cc3c(cc1N2CCO)OCCO3` (stereo unspecified), the growth in the test with EKVX NSCLC was 42.3%; in the test on UO-31 renal, 22%; in the test on TK-10 renal, 57%; in the test on ACHN renal, 46.2%; in the test on CAKI-1 renal, 34.1%; in the test on A498 renal, -5.46% (active). Besides, the growth in the test with CCRF-CEM leukemia was 7.16% (active); with MOLT-4 leukemia, 19.9%; with SR leukemia, 27.9%.
In the case of `COc1cc(OC)cc(-c2cncn2-c2ccc(-c3nc4cc(OC)cc(OC)c4s3)cc2)c1`, the growth in the test on EKVX NSCLC was 51.3%; with SN12C renal it was 80.4%; in the test on UO-31 renal, 49.5%; in the test on ACHN renal, 67.4%; in the test on CAKI-1 renal it was 29%; with CCRF-CEM leukemia it was 21.6%. Further, the growth in the test on MOLT-4 leukemia was 44.3%.
Take `Cc1ccc(NC(=O)Nc2cccnc2)cc1NC(=O)Nc1cccnc1`: the growth is 82.4% with EKVX NSCLC; 92% in the test with SN12C renal; 85.3% with UO-31 renal; 92.1% in the test on TK-10 renal; 90.7% with A498 renal; 58.2% in the test on CCRF-CEM leukemia. The growth in the test on MOLT-4 leukemia is 66.8%; in the test with SR leukemia, 31.3%.
Turning to `CCN1CCN(c2nc3ccccc3c3c(=O)c4ccccc4sc23)CC1`, the growth in the test on EKVX NSCLC was 59.1%; in the test with SN12C renal, 41.6%; in the test on UO-31 renal it was 29.8%; in the test on ACHN renal, 22.8%; with A498 renal it was 37%; with CCRF-CEM leukemia, 29.2%. In addition, the growth in the test with MOLT-4 leukemia was 2.07% (active); with SR leukemia it was -11.8% (active).
As to `NC(=O)c1ccc(-c2cccc3c(=O)nc(N4CCOCC4)oc23)cc1`, the growth in the test with EKVX NSCLC is 97.3%; in the test with SN12C renal, 104%; with UO-31 renal, 89.2%; in the test on ACHN renal, 100%; in the test on A498 renal it was 98.2%; with CCRF-CEM leukemia, 98.6%. For the same compound, the growth in the test with MOLT-4 leukemia was 103%; in the test with SR leukemia, 92%.
Regarding `Cc1cc(C)c(NC(=O)c2sc3nc4c(cc3c2N)C(=O)CCC4)c(C)c1`, the growth in the test with EKVX NSCLC was 54.4%; in the test with UO-31 renal, 56.9%; in the test on TK-10 renal, 44.8%; in the test with ACHN renal it was 55.3%; with CAKI-1 renal, -22.2% (active); with A498 renal, -7.37% (active). Moreover, the figures for the growth with CCRF-CEM leukemia, with MOLT-4 leukemia and in the test with SR leukemia were 22.1%, 43% and 10.5%, respectively.
Consider `COc1ccc(-c2nc3ncccn3c2-c2nnc(-c3ccsc3C)o2)cc1`, for which the growth in the test with EKVX NSCLC is 94.5%; in the test with SN12C renal, 87.7%; in the test on UO-31 renal, 73.8%; in the test with TK-10 renal it was 96.7%; in the test on CAKI-1 renal, 82.9%; in the test on A498 renal, 99.4%. Besides, the growth with CCRF-CEM leukemia was 90.1%; in the test with MOLT-4 leukemia, 97%; in the test on SR leukemia, 83.4%.
Regarding `CCOCCOCCOCCOCCOCCOCCOCCOCCOCCO` (tested in a mixture with another compound), the growth in the test with EKVX NSCLC is 12.7%; in the test with SN12C renal, 10.5%; with UO-31 renal, 19.1%; in the test with TK-10 renal it was 0.0792% (active); in the test on CAKI-1 renal, 13.1%; in the test on A498 renal, 32.8%. The values for the growth with CCRF-CEM leukemia, in the test with MOLT-4 leukemia and in the test with SR leukemia were -39.9% (active), -49.5% (active) and -52.4% (active), respectively.
As to `CC[C@H](C)C(=O)O[C@H]1CCC=C2C=C[C@H](C)C(CCC3C[C@@H](O)CC(=O)O3)[C@H]21` (stereo partly specified), the growth is 65.6% in the test on EKVX NSCLC; 32.4% in the test with SN12C renal; 70.1% with UO-31 renal; 97.2% in the test on TK-10 renal; -1.64% (active) in the test with CAKI-1 renal; -33.8% (active) in the test on A498 renal. Further, the growth was 91.9% in the test on MOLT-4 leukemia and 15.5% in the test on SR leukemia.
As to `CCN(CC)Cc1cc(Nc2ccnc3cc(Cl)ccc23)ccc1OC`, the growth is 97.2% in the test on EKVX NSCLC; 91.2% in the test with SN12C renal; 55.9% in the test on UO-31 renal; 94.9% in the test on TK-10 renal; 102% in the test on CAKI-1 renal; 69.1% with CCRF-CEM leukemia. Further, the results for the growth with MOLT-4 leukemia and in the test with SR leukemia were 78.9% and 83.2%, respectively.
`c1ccc2c(c1)oc1c3cccnc3ccc21`: the growth in the test with EKVX NSCLC was 64.4%; with UO-31 renal, 44.2%; in the test on TK-10 renal, 118%; in the test with ACHN renal, 87.9%; in the test with CAKI-1 renal, 84.1%; in the test with A498 renal, 87.2%. Also, the growth with CCRF-CEM leukemia is 111%; in the test with MOLT-4 leukemia it was 61.4%.
For `COc1cc(-c2nc(-c3nnc(-c4ccc(F)c(Cl)c4)o3)c3ccccn23)cc(OC)c1OC`, the growth in the test on EKVX NSCLC was 64.2%; with SN12C renal it was 43.9%; in the test on UO-31 renal, 29.5%; in the test with TK-10 renal, 56.7%; in the test with CAKI-1 renal, 58%; with A498 renal, 40.6%. The figures for the growth in the test on MOLT-4 leukemia and in the test with SR leukemia were 67% and 42.4%, respectively.
As for `COc1ccc(CN2CCC(N3CCCC3=O)c3cc(Cl)ccc32)cc1` (stereo unspecified), the growth with EKVX NSCLC was 106%; in the test with SN12C renal, 99.5%; with UO-31 renal, 73.6%; in the test on TK-10 renal, 108%; with CAKI-1 renal, 114%; in the test on A498 renal, 111%. Further, the growth with SR leukemia was 84.2%.
In the case of `Cc1cs/c(=N\NC(=O)c2cc(-c3cc4ccccc4o3)nn2-c2ccccc2)n1-c1ccccc1`, the growth was 72.4% in the test with EKVX NSCLC; 96.7% in the test on SN12C renal; 121% in the test on TK-10 renal; 100% in the test on CAKI-1 renal; 75.7% with CCRF-CEM leukemia; 75% in the test with MOLT-4 leukemia. In addition, in the test on SR leukemia, the growth was 76.9%.
As to `CN1CCC(CNc2cc(C3(C(=O)Nc4cc(C(=O)Nc5ccc(Cl)c(C(F)(F)F)c5)ccc4F)CC3)ncn2)CC1`, the growth with EKVX NSCLC was 46.7%; in the test on SN12C renal, 78.8%; in the test on UO-31 renal, 7.95% (active); in the test with TK-10 renal, 84.5%; in the test with A498 renal it was 96%; in the test with CCRF-CEM leukemia, -23.9% (active). Besides, the growth in the test on MOLT-4 leukemia was -37.5% (active); with SR leukemia, -26.7% (active).
As for `COc1cc2nc(Nc3cccc(NC(C)=O)c3)nc(N)c2cc1OC`, the growth in the test with EKVX NSCLC was 133%; in the test with UO-31 renal it was 78.4%; in the test with TK-10 renal, 150%; with ACHN renal it was 102%; with CAKI-1 renal, 127%; with A498 renal, 95%. In addition, the growth with CCRF-CEM leukemia was -71.1% (active); in the test on MOLT-4 leukemia it was -89.5% (active).
